# Results taken from the supplement of paper PMC3342239.
# Where a name gives a salt, the structure may show the parent alone.
# Tested on: Saccharomyces cerevisiae
# Experiment: fraction of cells in G1 phase (DNA content, flow cytometry); higher = more cells with unreplicated DNA (G1 delay)
# Settings: temperature: 30 C; YPD; JTY2953 pdr5 snq2 (sensitized); drug added to: cultures diluted from stationary phase; 6-7 h
# Outline: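 S. cerevisiae grown in YPD at 30°C was exposed to library drugs. In one setup, overnight sensitized JTY2953 cultures were diluted 1∶200, given a final 20 µg/ml and fixed after 6–7 h, while other runs dosed dividing JTY2953 with fixation 6 h later or BY4741 with fixation 4.33 h later. Cells were ethanol-fixed, stained with SYTOX Green and analysed by flow cytometry at 10,000 events. The G1 fraction is the area of the Dean-Jett-Fox G1 peak divided by the summed G1 and G2/M areas.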
row,SMILES,fraction of cells in G1 phase
1,CC(=O)Nc1ccc(OCC(O)CNC(C)C)cc1 (stereo not drawn) [Practolol] (75.0911 µM),0.506
2,CC(C)NCC(O)c1ccc2ccccc2c1 (stereo not drawn) [Pronethalol HCl] (87.2126 µM),0.502
3,Nc1nc(=O)n([C@@H]2CS[C@H](CO)O2)cc1F [Emtricitabine] (80.8899 µM),0.481
4,CO[C@@H]1[C@@H](OC(N)=O)[C@@H](O)[C@H](Oc2ccc3c(O)c(NC(=O)c4ccc(O)c(CC=C(C)C)c4)c(=O)oc3c2C)OC1(C)C [Novobiocin Na] (32.6456 µM),0.513
5,CCC(NC(C)C)C(O)c1ccc(O)c2[nH]c(=O)ccc12 (stereo not drawn) [Procaterol hcl] (68.8787 µM),0.526
6,Oc1ncnc2[nH]ncc12 [Allopurinol] (146.936 µM),0.483
7,CC1=C(CC(=O)O)c2cc(F)ccc2/C1=C\c1ccc([S+](C)[O-])cc1 (stereo not drawn) [Sulindac] (56.1137 µM),0.521
8,O=c1[nH]cnc2c1ncn2[C@H]1CC[C@@H](CO)O1 [Didanosine] (84.6625 µM),0.514
9,CC(C)NNC(=O)c1ccncc1 [Iproniazid] (111.593 µM),0.47
10,"C/C=C/c1ccc(OC)cc1 [Anethole, trans-] (134.947 µM)",0.525
11,Nc1nc(Cl)nc2c1ncn2[C@@H]1O[C@H](CO)[C@@H](O)[C@@H]1F [Clofarabine] (65.8583 µM),0.465
12,O=C(O)c1cn(C2CC2)c2cc(N3CCNCC3)c(F)cc2c1=O [Ciprofloxacin] (60.3592 µM),0.461
13,NC(CO)C(=O)NNCc1ccc(O)c(O)c1O (stereo not drawn) [Benserazide HCl] (77.7459 µM),0.514
